Results from ChEMBL document CHEMBL4513216, “Probing the Open Global Health Chemical Diversity Library for Multistage-Active Starting Points for Next-Generation Antimalarials” (ACS Infect Dis, 2020).
Hit rate of the full screen: of about 69,000 compounds, about 8,600 (12%) showed an effect of 50% or more. The entries come from a sample that favours strong results as a whole.

Test system: Plasmodium berghei
Experiment: Screen against P. berghei liver stage (PbLuc), transformed with Luciferase, at 10uM
Type: functional, HepG2
Conditions: tested at 10 uM

Row | SMILES | INHIBITION [%]
1 | Cn1ccnc1S(=O)(=O)C(C(=O)N1CCCCC1)c1ccccc1 (stereo not drawn) | 28.1
2 | O=C(O)[C@@H]1CN(C2CCCCC2)C[C@H]1C1CC1 | 9.34
3 | COCCOCC(=O)Nc1ccc(F)cc1C | 55.4
4 | Cc1ccn(CCC(=O)NCc2ccc(C)o2)n1 | 27.5
5 | COc1cccc(CC(=O)NC(C)c2nc3cccnc3n2C(C)C)c1 (stereo not drawn) | -17.7
6 | CNC(=O)C1CCN(c2nccc(CCC(F)(F)F)n2)C1 (stereo not drawn) | 50.1
7 | Cc1nnc(N2CCN(C(=O)NC3CC3)CC2)c(C(N)=O)c1C | 56.5
8 | OC(c1cccs1)C1CCN(c2ncccn2)CC1 (stereo not drawn) | 48
9 | CCN(Cc1nc(C)no1)C(=O)C1CC(=O)N(Cc2cccnc2)C1 (stereo not drawn) | 15.6
10 | Fc1ccc(OCCCN2CCCC(Cn3cncn3)C2)cc1 (stereo not drawn) | 5.9
11 | Cc1nc(CN2CCCC(NCc3cnc(C(C)(C)C)s3)C2)no1 (stereo not drawn) | -19.6
12 | CCOC(CC)C(=O)NCCC(=O)N1CCN(c2ccccn2)CC1 (stereo not drawn) | -36.3
13 | O=C1CN(C(=O)OCc2ccccc2)CC(O)CN1Cc1ccco1 (stereo not drawn) | 34.3
14 | COc1ccc(CN(C)CCS(=O)(=O)c2ccc(Cl)cc2)cc1OC | 68.8
15 | Cc1nc(C)n(CC2CN(CCOc3ccccc3F)CCO2)n1 (stereo not drawn) | 53.8
16 | Cc1nc(CN(C)C2CCN(CCc3ccc4c(c3)CCO4)C2)no1 (stereo not drawn) | -8.11
17 | c1nc2n(c1CN1CCCC1)CCN(C1CCOCC1)CC2 | 80
18 | COCCN1CCN(c2ccc(CN(C)C)cn2)CC1 | -14.3
19 | CNC(=O)c1cccc(CCNC(=O)N2CCc3ccccc3C2)c1 | 3.73
20 | CCC(CN1CCCCC1)NC(=O)C1(c2cccc(F)c2)CC1 (stereo not drawn) | 28.7
21 | COCCCN1CCCCC12CC(=O)N(Cc1ccccn1)C2 (stereo not drawn) | 18.7
22 | CCn1nc(C)cc1C(=O)N1CC[C@H](OC)[C@H]2CN(CC3CC3)C[C@H]21 | -6.39
23 | COCCN1CCN(CC(=O)N(C)Cc2ccsc2)CC1C (stereo not drawn) | -39.2
24 | COc1ccc(CC(=O)N2CCC(Nc3ccc(C)nn3)CC2)cc1 | -16
25 | Cc1ccc(C(=O)N2CCC3(CC2)COC(COc2cccnc2)C3)o1 (stereo not drawn) | 3.69
26 | O=S(=O)(NC[C@H]1OC[C@@H](NCc2cccs2)[C@@H]1O)c1ccccc1 | 51

Row | SMILES | INHIBITION [%]
27 | CN1CC2(CCN(C(=O)c3ccc4c(=O)n(C)cnc4c3)CC2)CC1=O | 32.5
28 | CCCOCCN1CCC2(CC1)CC(=O)N(Cc1cc(F)cc(F)c1)C2 | 64.1
29 | CS(=O)(=O)N1CCN(c2cnnc(N3CCCC3)c2)CC1 | -11.4
30 | CCc1noc(-c2cccc(OCC(=O)NC(C)C)c2)n1 | 48.7
31 | N#Cc1ccc(CN2CCCC2Cn2cccn2)c(F)c1 (stereo not drawn) | 25.6
32 | CC(=O)N1CCC(N[C@@H]2CC[C@@H]2NS(=O)(=O)c2cccnc2)CC1 | 46.9
33 | N#CCCN(CCC#N)C(=O)c1ccc(OCC2CC2)cc1 | -77.9
34 | COc1ccccc1CN(C)C(=O)NCc1c(C)cc(C)[nH]c1=O | -13.3
35 | Cc1cc(=O)n2ncnc2n1CC(O)c1ccccc1Cl (stereo not drawn) | 2.37
36 | COCC(=O)N1CCc2cccc(S(=O)(=O)N3CCOCC3)c2C1 | 33.9
37 | CC(=O)N1C[C@H]2CCCN(c3ncc(C)cn3)[C@H]2C1 | 45.8
38 | O=C(CCNC(=O)c1cnccn1)Nc1ncc[nH]1 | 59.1
39 | CC(C)c1nc(CN2CCCN(Cc3nnc(C4CC4)o3)CC2)no1 | -33.5
40 | COCCN1CCN(Cc2ccco2)Cc2ccc(C)nc21 | 23.1
41 | CC(C)c1cc(C(F)(F)F)n2nc(C3CCN(S(C)(=O)=O)C3)cc2n1 (stereo not drawn) | 43.05
42 | COCC1CN(C(C)=O)CCN(c2cc(C)ncn2)C1 (stereo not drawn) | 24.4
43 | Cc1ccnn1CCCNC(=O)C1CCN(S(C)(=O)=O)CC1 | 77.7
44 | Cc1nc(C(C)NC(=O)c2cn(C/C=C/c3ccccc3)nn2)n[nH]1 (stereo not drawn) | 29.1
45 | Cn1nccc1-c1ccc2nc(C3CCN(CCO)CC3)nn2c1 | 33.4
46 | Cc1cccc(CN2C[C@@H]3OCCN(S(=O)(=O)N(C)C)[C@@H]3C2)n1 | 54.1
47 | Cc1nccn1CCN(C)C(=O)C1CCN(C(=O)C2CCC2)CC1 | 16.9
48 | CCn1cnnc1CNC(=O)c1cc(Cl)ccc1OC | -9.98
49 | CNC(=O)NC(C)c1c(F)cccc1Cl (stereo not drawn) | 50.8
50 | O=C(O)c1ccc(N2CCC(Oc3ccc(Cl)cc3)CC2)nc1 | 29.4
51 | Cc1ccc(Cl)cc1NC(=O)C1CSc2ncc(C)c(=O)n2C1 (stereo not drawn) | -34.5
52 | CC1CCN(C(=O)C2(Cc3cc(C4CCOC4)no3)CCNCC2)CC1 (stereo not drawn) | 32.3

Row | SMILES | INHIBITION [%]
53 | Cc1nc(CN2CCCC(Nc3ncnc4ccsc34)C2)no1 (stereo not drawn) | 79.1
54 | CN(C)c1cc(C(=O)N2CCCC2)ccn1 | -4.567
55 | CCc1cc(NCCCOC2CCN(C)CC2)ncn1 | 25.5
56 | CN1CC[C@H]2[C@H](C[C@@H](Cn3cncn3)N2c2nccs2)C1 | 69.7
57 | C=C(C)COc1cccc(CNC(COC)c2ccnn2C)c1 (stereo not drawn) | 37.6
58 | COCc1ccc(OC)c(CNC2CCCNC2=O)c1 (stereo not drawn) | -9.51
59 | c1cncc(CN2CCn3c(Cn4cncn4)cnc3C2)c1 | 31.1
60 | CN1CCC(CCNC(=O)c2ccc(N(C)S(C)(=O)=O)cc2Cl)CC1 | 8.47
61 | CN1CCN(Cc2cn3c(n2)CN(C2CCOCC2)CC3)CC1 | 11.6
62 | CCc1cnc(C)nc1N1CCS(=O)(=O)CC1 | 57.3
63 | CC(=O)Nc1ccc(-c2ccccc2NC(=O)CN)cc1 | -17.7
64 | CCCOCC(=O)NC1CCc2nc(C)cn2C1 (stereo not drawn) | 1.58
65 | Cc1cc(F)ccc1C(=O)N1CCN(C)C2(CCC(=O)N(C)CC2)C1 (stereo not drawn) | 25.8
66 | Cc1ncsc1C(=O)N1CCCC(c2cc(C(F)F)n3ncnc3n2)C1 (stereo not drawn) | 5.11
67 | Cc1cc(CN2CC[C@H]3[C@H]2CCN3S(C)(=O)=O)oc1C | 16.1
68 | Cc1nc2c(c(NCc3nc4ccccc4s3)n1)CCNCC2 | 75.8
69 | Nc1nccnc1C1CN(C(=O)c2cnccn2)CCO1 (stereo not drawn) | -9.32
70 | Cc1cc(C2CCCCN2C(=O)c2cccn2C)nc2nccn12 (stereo not drawn) | 18.3
71 | c1cncc(C2CC3(CCN(c4cnccn4)CC3)c3ccccc32)c1 (stereo not drawn) | 54.1
72 | CN(C)C(=O)CN1C[C@H]2CC[C@@H](C1)N(Cc1ccccc1C#N)C2 | 41.5
73 | COc1ccccc1CNC(=O)C(C)N1CC(n2nc(C)cc2C)C1 (stereo not drawn) | 6.27
74 | Cc1cccc(Nc2cc(C)nc(C3CCN(C(C)C)C3)n2)n1 (stereo not drawn) | 60.9
75 | CC1CCCN(C(=O)c2ccc(-c3ccco3)o2)C1 (stereo not drawn) | -22.2
76 | CCc1c(C)nc2cc(-c3nccn3C)nn2c1N1CCCC(CO)C1 (stereo not drawn) | 10.62
77 | OCC1COCCN(Cc2cc(C3CCCCC3)no2)C1 (stereo not drawn) | 41
78 | COc1ccc(-c2cc3nc(CCNC(=O)C4CC4)nn3cn2)cc1 | 8.915

Row | SMILES | INHIBITION [%]
79 | Cc1cc(C)nc(Nc2cccc(C3CCCN(C(C)C)C3)n2)n1 (stereo not drawn) | -21.4
80 | O=C(N1CCOCC1)N1CCc2ncnc(NC3CC3)c2CC1 | 26.8
81 | CNC(=O)C1(CCCc2ccccn2)CCN1Cc1coc(C)n1 (stereo not drawn) | 9.05
82 | CC(C)[C@@H]1CN(c2ncc(F)cn2)C[C@H]1NS(=O)(=O)N(C)C | 41.7
83 | CC(C)CN1CCc2[nH]cnc2C12CCN(C(=O)c1ccc[nH]1)CC2 | 33.4
84 | CC1CCN(c2nccn3c(=O)[nH]nc23)CC1 | 16.8
85 | COc1cccc(CN2CC(O)CN(C(=O)C3CCC3)CC2=O)c1OC (stereo not drawn) | 49.5
86 | CCN(CC1CCCO1)S(=O)(=O)N1CCCCCC1 (stereo not drawn) | -9.21
87 | Cn1nnc2c1CCN(Cc1ccoc1)C2COCc1ccccc1 (stereo not drawn) | -6.39
88 | Cc1cnc(N(C)CCCc2cnn(C)c2)nc1N(C)C | -0.996
89 | Cc1sc2ncnc(N3CCCC3Cn3cccn3)c2c1C (stereo not drawn) | -53
90 | CC(C)C(=O)N1CCCC1c1nc(N(C)C)ncc1-c1ccc(Cl)cc1 (stereo not drawn) | 26.7
91 | Fc1cnc(N2CCn3cc(CNc4ccccn4)nc3C2)nc1 | 47.2
92 | COCCCN1CCc2cncnc2C1 | 40.3
93 | NC(=O)c1cnc2n1CCN(C(=O)c1ccc(Cn3cccc3)cc1)C2 | 15.5
94 | CC(C)c1cc(C(=O)N(C)Cc2cccc3ncccc23)n(C)n1 | 67.2
95 | COC(=O)CCCC(=O)N1CCCCC1c1ccc(F)cc1 (stereo not drawn) | 34.1
96 | C=C(C)CN(CC)C(=O)CN(C)C1CCc2ccccc21 (stereo not drawn) | -2.725
97 | CCCNC(=O)NC(=O)CN1C=Nc2ccccc2S1(=O)=O | -3.7
98 | CNC(=O)c1cnc(C=Cc2ccc(O)c(OC)c2)s1 | -84.4
99 | CC(CC(=O)N1CCCS1(=O)=O)c1ccccc1C(F)(F)F (stereo not drawn) | 50.1
100 | Nc1nccnc1C(=O)NC1CCCN(Cc2c(F)cccc2F)C1 (stereo not drawn) | 21.8
101 | Cc1ccoc1C(=O)N1CC[C@@]2(C[C@H](NS(C)(=O)=O)CCO2)C1 | 18.5
102 | COc1cccc(NC(=O)CC2Cn3ncnc3NC2=O)c1 (stereo not drawn) | 25.9
103 | COc1ccccc1CN(C)C(=O)CN1CC(n2nc(C)cc2C)C1 | 89.4
